From PubChem
Hits are enriched below; roughly 10% of the tested compounds scored in any of these assays.
ALOX12 inhib = 12-hLO (ALOX12) enzyme inhibition. P18054. purified 12-hLO, xylenol orange hydroperoxide absorbance. Potency, µM (top dose mostly 57.1 µM), for inactives: at the highest dose activity change, negative = inhibition, hits mostly inhibitors. 150,000 tested, 0.12% active. AID 1452; active means well fitted inhibition curve with a large enough effect; inconclusive means small, poorly fitted or top-dose-only effect; further: potency means the concentration at half of the fitted maximal effect; nearly all actives have a fitted effect of over 55% in size
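150 nM 12hLO, 25 mM Hepes pH 7.0 + 0.01% Triton X-100; cpd preinc 15 min RT; 40 uM arachidonic acid, 30 min RT; Fe-XO 30 min; A573/A405 ratio as read-out.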
Lamin A splicing = changes lamin A minigene splicing in HeLa cells. 200,000 tested, 0.01% active. HeLa LMNA splicing GFP/RFP minigene ratio, 48 h. Potency, µM (doses to about 46.1 µM), inactives show at the highest dose ratio change, negative = inhibition, usual class: inhibitors; active means well fitted inhibition curve with a large enough effect in the signal ratio, with a control signal flat, not every such curve was filed as active; inconclusive means small, poorly fitted or top-dose-only effect, or effect the other way, or a change in a side signal; the % refers to the signal ratio; further: potency means the concentration at half of the fitted maximal effect
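S3 HeLa stable clones carrying a lamin A-EGFP splicing minigene plus DsRed2 were seeded at 600 cells/well in Opti-MEM with 2% FBS, pin-dosed and incubated 48 h at 37°C. Acumen cytometry (488 nm) gave the GFP/RFP total-intensity ratio.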
PNC inhibitor = blocks assembly of the perinucleolar compartment; PC3M PTB-GFP, PNC prevalence imaging, 16 h; stronger effect = lower value; activity change (PNC), negative = inhibition, % at 10 µM; 140,000 tested, 3.1% active;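 active means readout at or below -70, meaning at least 70% loss of cells showing the perinucleolar compartment, a nuclear body marking cancer cells; inconclusive means readout between -30 and a set limit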;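 further: plate controls were DMSO wells for no effect and camptothecin positive control wells for full effect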
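Read-out is percentage of cells bearing a perinucleolar compartment, from automated 20x imaging of fixed, Hoechst-stained PC3M PTB-GFP cells. Cells were seeded 4 h, then exposed 16 h to compound (23 nl of library stock) in duplicate plates.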
HPGD inh = blocks human HPGD enzyme activity; P15428; purified HPGD, NADH fluorescence kinetic, PGE2 substrate; 150,000 tested, 4.3% active; Potency, µM, for inactives: top-dose activity change, negative = inhibition, hits mostly inhibitors; further: potency means the concentration at half of the fitted maximal effect
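NADH formation kinetics: reaction with 30 uM PGE2 and 1 mM NAD+ (final), 20 nM enzyme, Tris-HCl pH 8 with Tween 20, after 15 min compound preincubation at room temperature. Fluorescence change, last versus first of five reads.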
ALDH1A1 inh = ALDH1A1 (human) enzyme inhibition | Purified ALDH1A1, NADH fluorescence, propionaldehyde substrate | P00352 | 220,000 tested, 7.3% active | Potency, µM (top dose mostly 75.3 µM), without a hit: top-dose activity, negative = inhibition, hits mostly inhibitors;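 further: potency means the concentration at half of the fitted maximal effect; plate controls were no enzyme wells and a reference inhibitor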
Target sequence (P00352 whole entry, looked up): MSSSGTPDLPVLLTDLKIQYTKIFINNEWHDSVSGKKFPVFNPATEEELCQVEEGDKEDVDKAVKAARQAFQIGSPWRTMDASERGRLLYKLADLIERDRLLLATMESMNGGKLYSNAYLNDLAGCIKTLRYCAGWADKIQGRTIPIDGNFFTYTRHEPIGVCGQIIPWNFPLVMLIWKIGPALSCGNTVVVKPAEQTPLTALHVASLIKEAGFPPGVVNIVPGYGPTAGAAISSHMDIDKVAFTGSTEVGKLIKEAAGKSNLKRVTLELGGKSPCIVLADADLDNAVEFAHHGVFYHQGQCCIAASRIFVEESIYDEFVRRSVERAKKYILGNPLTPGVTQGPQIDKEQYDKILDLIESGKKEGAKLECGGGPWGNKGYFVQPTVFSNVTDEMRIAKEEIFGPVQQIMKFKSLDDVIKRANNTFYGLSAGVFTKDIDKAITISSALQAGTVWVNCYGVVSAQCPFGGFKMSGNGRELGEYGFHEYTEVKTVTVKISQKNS
* = called active by the depositor; ? = inconclusive; / = no result given; [ ] = another dose, or the depositor's remark. Unless noted, the call rests on the fitted dose curve; in most records, active means well fitted inhibition curve with a large enough effect (not every such curve was filed as active); inconclusive means small, poorly fitted or top-dose-only effect, or another doubt; inactive means no such curve, though single readings can be large or run the other way. Unless noted, on the % scale 0 is the no-effect control and ±100 the full control effect.

SMILES	ALOX12 inhib	Lamin A splicing	PNC inhibitor	HPGD inh	ALDH1A1 inh
O=C(COc1ccccc1F)Nc1ccc(OCc2cc(=O)n3ccccc3n2)cc1	/	5%[46 µM]	/	/	/
Cc1ccc(S(=O)(=O)N(C)Cc2ccc(C(=O)NN=C3C4CC5CC(C4)CC3C5)cc2)cc1	-2%	1%	12	/	0.5µM*
Cc1cccc2sc(NC(=O)C3CCCN(S(=O)(=O)c4cccc5nonc45)C3)nc12 (centres undefined)	0%	0%	-100*	-13%	3%
Cc1cc(C(=O)Nc2nnc(-c3ccccc3)s2)no1	0%	14%	-98*	-29%	-5%
O=C1CC(N2CCN(c3cccc(C(F)(F)F)c3)CC2)C(=O)N1c1ccccc1 (centres undefined)	-2%	4%	?	-1%	-10%
COc1ccc(NS(=O)(=O)c2ccc(N3CCOCC3)c(NC(=O)C(C)C)c2)cc1	/	2%[46 µM]	/	/	8%
COc1cccc(NC(=O)CC2S/C(=N\S(=O)(=O)c3ccccc3)N(c3ccccc3)C2=O)c1 (centres undefined)	-4%	-12%	3	-21%	20µM*
Cc1ccc(OCC(=O)Nc2ccc3nc(SCC(=O)N(C)c4ccccc4)sc3c2)cc1	/	-5%[46 µM]	/	/	/
Cc1ccccc1-c1nc(S(=O)(=O)c2ccc(Br)cc2)c(NCc2cccnc2)o1	-9%	?	42	-17%	?
CC(C)(C)C(=O)NCC12C=CC(O1)C1C(=O)N(c3ccccc3)C(=O)C12 (centres undefined)	-1%	5%	111	20µM*	1.4µM*
CCn1c(SCC(=O)Nc2ccc(Cl)cc2)nc2nc3c(cc2c1=O)CCCC3	-7%	2%	26	-10%	?
COc1ccc(OC)c(C2C3=C(N=C4SCC(=O)N42)c2ccccc2CC3)c1 (centres undefined)	-22%	?	?	22µM*	?
O=C(COc1ccccc1)Nc1nnc(-c2ccccc2)o1	1%	-12%	12	-17%	-3%
CCN(CC)C(=O)Oc1ccc2c(=O)c(-c3ccc(OC)cc3)c(C)oc2c1	-5%	?	?	-14%	14µM*
CN(C(=S)NC(=O)CCCOc1ccc(Cl)cc1Cl)c1ccccc1	-8%	35%	-29	11µM*	18µM*
Cc1ccccc1OCc1nnc(SCC(=O)Nc2ccc3c(c2)oc2ccccc23)n1C	-4%	7%	?	?	14µM*
O=C(Cc1ccccc1)NNC(=O)Nc1cccc(Cl)c1	-6%	1%	-14	-7%	5%
O=C(NCCN1CCCCCC1)C1CCC(CNS(=O)(=O)c2cccc3cccnc23)CC1 (centres undefined)	7%	-6%	9	-15%	13µM*
COc1cccc(CNC(=O)CCC2CCCN(C(=O)c3cccc4c(C)c(C)[nH]c34)C2)c1 (centres undefined)	/	/	/	/	28µM*
Cc1cccc(Oc2nc(CN3CCOCC3)nc3sc4c(c23)CCCC4)c1	-2%	-9%	-104*	-16%	?
Cn1c(-c2ccccc2)cc(=O)c2ccccc21	3%	-10%	10	25µM*	0%
CCOC(=O)C1CCN(Cc2nc3ccc([N+](=O)[O-])cc3c(=O)n2-c2ccc(OC)cc2OC)CC1	/	/	/	/	20µM*
N#Cc1ccc(-c2ccc(F)cc2)nc1SCC(=O)Nc1sc2c(c1C#N)CCC2	-8%	5%	17	?	25µM*
COc1ccc(CCNC(=O)CSc2n[nH]c(C)c2[N+](=O)[O-])cc1OC	/	/	/	/	28µM*
CC1=C(C(=O)Nc2cccc(C(F)(F)F)c2)C(c2ccccc2)n2ncnc2N1 (centres undefined)	/	-4%[46 µM]	/	/	/
SMILES	ALOX12 inhib	Lamin A splicing	PNC inhibitor	HPGD inh	ALDH1A1 inh
O=C(NCc1ccc2c(c1)OCO2)C1CCCN1S(=O)(=O)c1ccc(Cl)cc1 (centres undefined)	/	?	/	/	4%
O=C(c1ccc(Cl)cc1)[C@@H]1[C@@H]2C(=O)N(c3ccccc3)C(=O)[C@@H]2C2c3ccccc3C=NN21 (some centres undefined)	0%	-3%	6	-7%	?
COc1ccc(S(=O)(=O)N2CCN(CCC(=O)Nc3ccccc3F)CC2)cc1	5%	-9%	-8	-11%	1.1µM*
Cc1nn(-c2nnc(NCc3ccccc3)nn2)c(C)c1Br	-18%	?	?	14µM*	28µM*
CC1CCC2CC1C2(C)C (centres undefined)	1%	/	/	-4%	-3%
CCOC(=O)c1ccc2nc(Nc3nc4ccc(F)cc4s3)sc2c1	2%	7%	-107*	?	?
O=C(CSc1nnnn1C1CCCC1)NCc1ccccc1	5%	-17%	39	-16%	?
COc1ccc(NS(=O)(=O)c2cc(C)ccc2C)cc1	-16%	?	16	14µM*	0.56µM*
O=C(c1csnn1)N1CCC[C@@]2(CCN(C(c3ccccc3)c3ccccc3)C2)C1	3%	/	/	-11%	-1%
Cc1ccc(N=c2ssnc2Cl)cc1	28µM*	15%	?	2.8µM*	2.2µM*
